High-throughput results from PubChem BioAssay.
MITF inh – human MITF inhibition, primary screen; O75030; AlphaScreen MITF homodimerization, bead proximity signal; inhibition, % at 2.6 µM; 0.91% of 650,000 active; AID 1259374; in the data active = inhibition above about 50%
Target sequence (O75030 whole entry, looked up): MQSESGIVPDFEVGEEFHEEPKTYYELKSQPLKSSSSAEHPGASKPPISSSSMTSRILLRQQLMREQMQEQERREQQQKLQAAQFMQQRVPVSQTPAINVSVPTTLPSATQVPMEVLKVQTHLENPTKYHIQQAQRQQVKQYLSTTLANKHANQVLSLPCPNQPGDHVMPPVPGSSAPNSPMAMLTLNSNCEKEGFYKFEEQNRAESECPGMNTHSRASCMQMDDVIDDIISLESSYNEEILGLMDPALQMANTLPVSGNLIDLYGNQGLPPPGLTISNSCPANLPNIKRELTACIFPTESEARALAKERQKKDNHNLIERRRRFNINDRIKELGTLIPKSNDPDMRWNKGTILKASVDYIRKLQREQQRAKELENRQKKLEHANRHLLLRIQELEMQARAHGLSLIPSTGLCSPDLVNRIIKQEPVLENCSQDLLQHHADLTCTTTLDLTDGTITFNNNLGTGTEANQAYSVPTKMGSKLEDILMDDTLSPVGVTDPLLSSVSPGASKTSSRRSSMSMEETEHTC
TEAD-YAP block – TEAD-YAP interaction inhibition; HEK-TIYL cells, TEAD-Gal4/YAP UAS-luciferase luminescence; AID 1259422; 1.4% of 640,000 active; inhibition, % at 9.12 µM; in the data active = inhibition above about 32%
FBW7 act – activators of human E3 ligase FBW7. normalized activity (activation), % at 26.1 µM. AID 1259310. Q969H0. 0.13% of 650,000 active. AlphaScreen FBW7–phospho-cyclin E peptide binding, activator screen; in the data active = normalized activity above about 1.9%;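 note: purified mutant Fbw7 with reduced substrate affinity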
GPR151 activ – activates the human receptor GPR151; activation, % at 11.2 µM; 1% of 650,000 active; PathHunter beta-arrestin GPR151 cells, luminescence; AID 1508602; in the data active = activation above about 4.9%
GPR151 conf act – human GPR151 activation, confirmation screen; shares compounds with GPR151 activ; GPR151 PathHunter beta-arrestin cells, luminescence, 90 min; % of EA-reagent control over plate median; activation, % at 11.2 µM; 6,700 tested, under 10 active; AID 1508609;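 active = mean percent activation across replicates above the confirmation screen cutoff of 4.91%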
GPR119 ag – activates human GPR119 in a GPR151 counter-screen | shares compounds with GPR151 activ | GPR119 PathHunter beta-arrestin cells, luminescence, 90 min; 0 = compound-well median, 100 = enzyme-acceptor control | activation, % at 11.2 µM | 0.3% of 6,700 active | AID 1508611;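 active = mean percent activation in the counterscreen above 29.09%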;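 note: counterscreen on off-target GPR119 to flag nonselective hits from the GPR151 activator screen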
Each line names hits and unclear results; the compound was inactive in the other large screens (follow-up assays come after a bar, where shown). Only some compounds are listed: those with a hit (about 3.5% of all), similar ones and a draw of the others.

CSc1nc(N)nc(SCC(=O)Nc2ccc(C)cc2)c1C#N	none
Cc1cc2c(cc1C)C(c1cc([N+](=O)[O-])ccc1Cl)CC(=O)N2 (stereo unspecified)	GPR151 activ 5.0 | GPR151 conf act inactive | GPR119 ag inactive
CCN(CC)C(=O)C1CCCN(c2nc(C)cc(Nc3ccc(Oc4ccccc4)cc3)n2)C1 (stereo unspecified)	GPR151 activ 12 | GPR151 conf act inactive | GPR119 ag inactive
O=C(Cn1c(=O)oc2ccccc21)Nc1ccc2c(c1)OCO2	none
FC(F)Oc1ccc(Nc2nccc(-c3cncc(N4CCOCC4)c3)n2)cc1	none
N#Cc1ccc(S(=O)(=O)CC(=O)OCC(=O)c2ccc(Br)cc2)cc1C#N	none
O=C(NC1CCCC1)C(c1ccncc1)N(C(=O)NCc1cccs1)c1ccncc1 (stereo unspecified)	GPR151 activ 10.3 | GPR151 conf act inactive | GPR119 ag inactive
COCc1nnc(NC(=O)C2CCCCC2)s1	GPR151 activ 6.4 | GPR151 conf act inactive | GPR119 ag inactive
CC(C)CNC(=O)COC(=O)c1ccc(O)cc1	none
Cc1sc2ncnc(Nc3ccncc3)c2c1C	GPR151 activ 5.3 | GPR151 conf act inactive | GPR119 ag inactive
CC(C)CCOc1ccc(-c2nn(-c3ccccc3)cc2/C=c2\sc3nc(-c4cccs4)nn3c2=O)cc1	GPR151 activ 7.0 | GPR151 conf act inactive | GPR119 ag inactive
CCOC(=O)COc1c(Cl)cc(/C=C2/SC(=O)N(CC)C2=O)cc1OC	none
CCOC(=O)CNc1c(Nc2cc(C)cc(C)c2)c(=O)c1=O	none
Cc1ccnc(SCc2cc(=O)c(OC(=O)c3cc(Cl)ccc3[N+](=O)[O-])co2)n1	GPR151 activ 14.0 | GPR151 conf act inactive | GPR119 ag inactive
Cc1ccccc1-c1nc(CSc2nc3c(c(=O)[nH]2)CCCC3)c(C)o1	none
O=C(NC(=S)Nc1cccnc1)c1ccc(Cl)cc1	none
CCC(=O)N1C(=O)CC(C)N(C(=O)CC)c2ccccc21 (stereo unspecified)	GPR151 activ 5.9 | GPR151 conf act inactive | GPR119 ag inactive
CC1CCN(c2nc(N)c(C#N)c(CC#N)c2C#N)CC1	none
O=C(Nc1ccc(F)cc1F)C(=O)N1CCCCC1	GPR151 activ 7.1 | GPR151 conf act inactive | GPR119 ag inactive
COc1cc(-c2cn3c(NC(=O)c4cccs4)c(C)nc3cn2)cc(OC)c1OC	GPR151 activ 5.3 | GPR151 conf act inactive | GPR119 ag inactive
CCOC(=O)c1cccc(NC(=O)n2ncc3cc(Cl)ccc32)c1	TEAD-YAP block 84.6, GPR151 activ 5.6 | GPR151 conf act inactive | GPR119 ag inactive
O=C(O)c1cc(C23CC4CC(CC(C4)C2)C3)ccc1O	GPR151 activ 14 | GPR151 conf act inactive | GPR119 ag inactive
CCOc1cc2c(cc1OCC)C(c1cc(Cl)c(O)c(OCC)c1)NCC2 (stereo unspecified)	none
CCCCCCOc1ccc(C(=O)OCC(=O)c2ccccc2)cc1	none
NC(=O)C1CCN(CC(=O)Nc2ccc(N3CCOCC3)cc2)CC1	GPR151 activ 5.9 | GPR151 conf act inactive | GPR119 ag inactive
O=c1c2ccccc2n(Cc2ccc([N+](=O)[O-])cc2)c(=O)n1Cc1ccc([N+](=O)[O-])cc1	none
CCN(CC)C(=O)c1cn(CCC#N)nc1-c1ccc(OC)c([N+](=O)[O-])c1	GPR151 activ 21 | GPR151 conf act inactive | GPR119 ag inactive
Cc1ccnc(-n2cccc2CN2CCc3c(nc(N4CCCC4)[nH]c3=O)C2)c1	GPR151 activ 5.0 | GPR151 conf act inactive | GPR119 ag inactive
O=C(O)CCn1c(=O)oc2cc(S(=O)(=O)O)ccc21	GPR151 activ 7.5 | GPR151 conf act inactive | GPR119 ag inactive
CCOc1ccc2nc(SCC(=O)Nc3ccc4c(c3)OCCO4)c(C#N)cc2c1	GPR151 activ 6.4 | GPR151 conf act inactive | GPR119 ag inactive
COc1ccc(-n2cc(-c3cc4ccccc4oc3=O)[nH]c2=S)cc1	none
N#CC1=C(SCC(=O)Nc2ccccc2Cl)NC(=O)CC1c1ccc(F)cc1 (stereo unspecified)	none
CCn1c(=NC(=O)c2ccco2)sc2cc3c(cc21)OCCO3	GPR151 activ 5.7 | GPR151 conf act inactive | GPR119 ag inactive
O=C(/C=C/c1cc([N+](=O)[O-])ccc1O)Nc1cccc(Br)c1	GPR151 activ 5.6 | GPR151 conf act inactive | GPR119 ag inactive
O=C(NC1CCS(=O)(=O)C1)/C(=C/c1cn(-c2ccccc2)nc1-c1cccs1)NC(=O)c1ccccc1 (stereo unspecified)	GPR151 activ 5.8 | GPR151 conf act inactive | GPR119 ag inactive
